Compound activity (PubChem)
Only some compounds are listed: those with a hit (about 3.6% of all), similar ones and a draw of the others.
Rango dissoc inh: qHTS Assay for Inhibitors of RanGTP induced Rango (Ran-regulated importin-beta cargo) - Importin beta complex dissociation | Snurportin-1 (Homo sapiens) + GTP-binding nuclear protein Ran (Homo sapiens) + Importin … | Biochemical FRET Rango-importin beta, RanGTP-induced dissociation | Potency, µM (series often up to 46.1 µM), without a hit: top-dose activity change, negative = inhibition | 0.071% of 340,000 active; calls by dose curve; further: potency means the concentration at half of the fitted maximal effect; % of control where 0% means no effect; nearly all actives have a fitted effect of over 45% in size
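Rango FRET biosensor (snurportin-1 IBB flanked by N-terminal EYFP and C-terminal CFP10) at 0.1 uM, with 0.25 uM importin beta in PBS, 1mM DTT, 0.02% Tween-20, 0.1% BSA. 0.6 uM Ran, 2mM GTP and 0.2 uM RCC1 were then added for 45 min at room temperature. Inhibition read as loss of FRET rise.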
Rango complex inh: qHTS Assay for Inhibitors of Rango (Ran-regulated importin-beta cargo) - Importin beta complex formation; Importin subunit beta-1 (Homo sapiens), Q14974; Rango CFP/YFP FRET sensor + importin beta, 45 min; Potency, µM (series often up to 92.2 µM), without a hit: at the highest dose inhibition of complex formation; 0.031% of 340,000 active; calls by dose curve;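 further: potency means the concentration at half of the fitted maximal effect; 0% = DMSO wells and 100% = buffer wells lacking importin beta; nearly all actives have a fitted effect of over 15% in size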
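Inhibition scored from the CFP 486 nm/YFP 530 nm FRET ratio 45 min after adding 0.125 microM importin beta to 50 nM Rango biosensor preincubated 5 min with compound (room temperature, PBS with DTT, Tween-20, BSA). No-importin wells as positive control.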
PI5P4K alpha inh: qHTS for Inhibitors of phosphatidylinositol 5-phosphate 4-kinase (PI5P4K); Phosphatidylinositol 5-phosphate 4-kinase type-2 alpha (Homo sapiens), P48426; PI5P4Kalpha enzyme, ADP-Glo luminescence, 60 min; hits give low values; max response, %; 1.2% of 330,000 active; AID 652105, 2013; active means max response of -50% or lower; inconclusive means between -30% and -50%; inactive means -30% or higher; further: value at the top dose of about 77 µM; on the % scale 0 is the no-effect control and ±100 the full control effect
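Single end-point luminescence (ADP-Glo) quantified ADP from PI5P4Kalpha turnover; ATP 5 microM final, 1 h at RT, 0.1% CHAPS and 0.28 mM EGTA in HEPES pH 7.4.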
KAT2A inh: qHTS Assay for Inhibitors of GCN5L2 | GCN5L2 HAT assay, ThioGlo1 CoA-SH fluorescence | Histone acetyltransferase KAT2A (Homo sapiens), Q92830 | Potency, µM (top dose mostly 58.9 µM), for inactives: top-dose activity change, negative = inhibition, most hits filed as inhibitors | 0.21% of 390,000 active; further: potency means the concentration at half of the fitted maximal effect; on the % scale 0 is the no-effect control and ±100 the full control effect
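ThioGlo1-coupled HAT assay: 20nM GCN5L2, 70uM acetyl-CoA, 75uM H3(1-25) peptide, pH 7.5. Fluorescence read at 340/540nm at start and after 20 min at room temperature.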
PLK1 PBD block: qHTS for Inhibitors of PLK1-PDB (polo-like kinase 1 - polo-box domain): Primary Screen. AID 720504, 2013. Plk1 PBD binding of FITC phosphopeptide, fluorescence polarization. 2.8% of 360,000 active. Potency, µM, for inactives: max response, negative = inhibition, actives largely listed as inhibitors; further: potency means the concentration at half of the fitted maximal effect; series mostly up to about 57 µM; on the % scale 0 is the no-effect control and ±100 the full control effect; nearly all actives have a fitted effect of over 65% in size
Target sequence (P53350 whole entry, looked up, the tested form may be a part): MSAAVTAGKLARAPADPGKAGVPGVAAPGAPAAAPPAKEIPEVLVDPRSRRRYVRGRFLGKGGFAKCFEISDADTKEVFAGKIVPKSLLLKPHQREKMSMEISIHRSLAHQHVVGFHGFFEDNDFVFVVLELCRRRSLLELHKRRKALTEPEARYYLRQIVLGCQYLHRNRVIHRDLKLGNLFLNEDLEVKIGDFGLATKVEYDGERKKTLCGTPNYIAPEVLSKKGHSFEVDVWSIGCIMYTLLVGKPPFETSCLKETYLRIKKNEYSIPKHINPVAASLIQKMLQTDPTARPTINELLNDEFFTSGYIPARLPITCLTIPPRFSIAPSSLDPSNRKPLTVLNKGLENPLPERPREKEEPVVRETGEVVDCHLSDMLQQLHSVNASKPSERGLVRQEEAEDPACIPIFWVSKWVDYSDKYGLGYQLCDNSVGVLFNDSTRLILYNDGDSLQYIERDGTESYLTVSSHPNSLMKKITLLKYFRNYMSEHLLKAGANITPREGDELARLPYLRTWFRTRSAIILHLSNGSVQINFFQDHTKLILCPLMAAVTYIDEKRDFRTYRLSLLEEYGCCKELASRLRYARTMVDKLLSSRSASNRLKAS
VDR inh: Inhibitors of the vitamin D receptor (VDR): qHTS; VDR-SRC2-3 peptide fluorescence polarization, 2 h; Potency, µM, without a hit: max response, negative = inhibition, hits mostly inhibitors; 0.93% of 400,000 active; further: potency means the concentration at half of the fitted maximal effect; on the % scale 0 is the no-effect control and ±100 the full control effect
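VDR–SRC2-3 interaction, FP format. Cmpds 23 nl via pintool, brief spin, 2 h ambient incubation.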
Numbers without * were called inactive; ? = inconclusive; / = no result shown; ! = not confirmed by another sample. Unless noted, the call rests on the fitted dose curve; in most records, active means well fitted curve in the direction sought with a large enough effect; inconclusive means small, poorly fitted or top-dose-only effect, or another doubt; inactive means no such curve, though single readings can be large; an effect the other way counts as inactive or inconclusive.

SMILES	Rango dissoc inh	Rango complex inh	PI5P4K alpha inh	KAT2A inh	PLK1 PBD block	VDR inh
Cn1c(=O)c2c(ncn2CC(=O)Nc2cccc(S(=O)(=O)Nc3ccccc3F)c2)n(C)c1=O	13%	4%	-24	-9%	30µM*	-20%
Cc1ccc(N(C(C)C(=O)Nc2ccc3c(c2)OCO3)S(C)(=O)=O)cc1 (stereo not drawn)	7%	-5%	?	-10%	3µM*	?
CC(=O)OCCNc1cc(SCc2ccco2)c2nonc2c1[N+](=O)[O-]	-14%	?	?	-2%	?	-27%
CN(Cc1ccco1)c1ncnc2ccc(-c3ccccc3Cl)cc12	-9%	1%	/	-5%	/	50µM*!
COc1ccccc1Cn1[nH]nnc1=S	-1%	7%	?	?	24µM*	-15%
Cn1c(COc2ccccc2)nnc1SCC(=O)Nc1nnc(C2CC2)s1	-17%	?	-13	/	30µM*	-17%
COc1ccc(CNc2ccncc2)c(OC)c1OC	-6%	-4%	8	/	7%	-4%
COc1ccc(C2=NS(=O)(=O)N(C)C(C(=O)Nc3ccc(C)cc3)=C2)cc1	16%	-2%	10	?	2%	-2%
Cc1c(C(=O)Nc2nonc2-c2ccc(F)cc2)oc2ccc(F)cc12	7%	2%	-2	-9%	30µM*	?
O=[N+]([O-])c1ccc(N2CCN(C(=S)c3cccc([N+](=O)[O-])c3)CC2)cc1	-17%	-3%	?	-12%	2.4µM*	?
CNC(=O)/C(C#N)=C\c1ccc(CNS(=O)(=O)c2ccc(Cl)cc2)o1	-9%	2%	-13	-5%	17µM*	?
COc1ccc(OCCN(C)Cc2c(O)ccc3ccccc23)cc1	-7%	0%	0	-6%	8.4µM*	?
Cc1ccc(S(=O)(=O)N2CCN(c3cc(-c4cccs4)nc4ccccc34)CC2)cc1	/	/	/	/	/	-19%
Cc1cccc(OCC(=O)Nc2cccc(C(=O)NCC(C)C)c2)c1	-10%	-5%	6	2%	-6%	-19%
COc1ccc(C(=O)N2CCN(c3nc4c(C)c(Cl)ccc4s3)CC2)c(OC)c1	/	/	/	-7%	/	-3%
Cc1ccc(OCC(=O)Nc2ccc3nc(SCC(=O)N(C)c4ccccc4)sc3c2)cc1	/	/	/	-14%	/	3%
CCc1ccccc1Nc1nc2ccccc2c2nncn12	/	/	/	-6%	/	1%
Cc1ccc2c(c1)c1c3n2CCN(C(=O)c2ccc(C(F)(F)F)cc2)C3CCC1 (stereo not drawn)	/	/	/	1%	/	-8%
Cc1ccc(S(=O)(=O)Nc2cccnc2)cc1	3%	0%	?	3%	21µM*	?
